# Activity calls are given as the source filed them.
# Assays:
# [1] = tested on: Plasmodium falciparum Sir2 (PF13_0152, Sir2A); assay: Plasmodium falciparum Sir2A binding compounds – biochemical, small-molecule microarray, 635 nm fluorescence, primary screen (AID 1098); conditions: fluorescence 635 nm, higher = more signal;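 further: score merges spot fluorescence intensity with its signal-to-noise ratio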
# [2] = probe aDKK1 binding to arrayed compounds – biochemical, biotinylated probe, 635/667 nm fluorescence, primary screen (AID 1099); conditions: small-molecule microarray, higher = more signal;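 further: score merges 667nm spot fluorescence with signal to noise across triplicate slides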
# [3] = probe aCHRDL2 binding to arrayed compounds – biochemical, biotinylated probe, 635/667 nm fluorescence, primary screen (AID 1100); conditions: small-molecule microarray, higher = more signal
# [4] = change in splice reporter luminescence, either direction, cell-based, HEK293, spliceosome inhibition project, primary screen (AID 1101); conditions: HEK293 splicing luciferase reporter, 24 h, higher = more signal, called active from +8 up or from −8 down;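 further: HEK293 cells carrying a splicing-competent luciferase reporter gene; test concentration not given here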
# [5] = target: Fibroblast growth factor 10 (Homo sapiens) (UniProt O15520); assay: compounds binding fibroblast growth factor 10 – biochemical, small-molecule microarray, 635 nm fluorescence, primary screen (AID 1102); conditions: FGF10 binding, fluorescence 635 nm, higher = more signal
# [6] = tested on: glycogen synthase kinase-3 (GSK3A per assay name; protocol says GSK3B); assay: compounds binding glycogen synthase kinase-3 – biochemical, small-molecule microarray, 635 nm fluorescence, GSK3A, primary screen (AID 1103); conditions: fluorescence 635 nm, higher = more signal; further: the record names both GSK3A and GSK3B
# [7] = target: Epidermal growth factor receptor (Homo sapiens) (UniProt P00533); assay: compounds binding epidermal growth factor receptor – biochemical, small-molecule microarray, 635 nm fluorescence, primary screen (AID 1104); conditions: EGFR binding, higher = more signal;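 further: score merges 667 nm emission intensity with spot signal to noise over triplicate slides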
# [8] = target: Follistatin-related protein 3 (Homo sapiens) (UniProt O95633); assay: compounds binding follistatin-related protein 3 – biochemical, small-molecule microarray, 635 nm fluorescence, primary screen (AID 1105); conditions: FSTL3 binding, higher = more signal;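 further: score merges emission near 667 nm and signal to noise per printed spot across three slides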
# [9] = target: Dickkopf-related protein 1 (Homo sapiens) (UniProt O94907); assay: small molecules binding DKK1 protein – biochemical, small-molecule microarray, 635 nm fluorescence scan, primary screen (AID 1106); conditions: higher = more signal;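 further: score merges emission near 667 nm with signal to noise over three replicate slides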
# [10] = tested on: Inhibin beta A chain (activin A); assay: small molecules binding activin A – biochemical, small-molecule microarray, 635 nm fluorescence scan, primary screen (AID 1107); conditions: INHBA, higher = more signal;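 further: mouse activin A protein probed at 4.33 µg/mL on printed slides; score merges bound-protein fluorescence near 667 nm with spot signal-to-noise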
# [11] = tested on: Human papillomavirus type 1a protein E7 (residues 44-93); assay: small molecules binding HPV E7 44-93 – biochemical, small-molecule microarray, residues 44-93, 635 nm fluorescence, primary screen (AID 1108); conditions: fluorescence 635 nm, higher = more signal;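 further: E7 fragment applied at 1 µg/mL in TBST for 1 h at 4 C; score combines spot fluorescence with its signal to noise ratio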
# [12] = hepatitis C replication reporter changes, two-sided – Huh7 cells, luciferase reporter, HCV replication inhibitor project, primary screen (AID 1109); conditions: Huh7 HCV replicon luciferase reporter, 48 h; higher = more signal;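 further: huh7 hepatoma cells harbouring a luciferase neomycin HCV replicon reporter; luciferase luminescence as measure of HCV replicon replication; test concentration not given here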
# [13] = target: Left-right determination factor 2 (Homo sapiens) (UniProt O00292); assay: small molecules binding LEFTY2 protein – biochemical, small-molecule microarray, 635 nm fluorescence scan, primary screen (AID 1110); conditions: higher = more signal
# [14] = target: Calmodulin-1 (Homo sapiens) (UniProt P0DP23); assay: small molecules binding calmodulin-1 with EGTA – biochemical, small-molecule microarray, Cy5-labelled CALM1, profiling panel (AID 1111); conditions: Cy5-CALM1 binding fluorescence, higher = more signal;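 further: labelled calmodulin applied in Tris saline Tween buffer holding calcium plus EGTA and DTT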
# [15] = target: Calmodulin-1 (Homo sapiens) (UniProt P0DP23); assay: small molecules binding Ca-loaded calmodulin-1 – biochemical, small-molecule microarray, Cy5-labelled CALM1, plus calcium, artefact control for SMM control-protein annotation, profiling panel (AID 1112); conditions: Cy5-CALM1 binding fluorescence, higher = more signal;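 further: score merges spot fluorescence with signal to noise from triplicate slides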
# [16] = probe aWnt5a binding to arrayed compounds – biochemical, biotinylated probe, 635/667 nm fluorescence, primary screen (AID 1113); conditions: small-molecule microarray, higher = more signal;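 further: score merges 667 nm fluorescence intensity with signal-to-noise per printed feature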
# [17] = probe aShh binding to arrayed compounds – biochemical, biotinylated probe, 635/667 nm fluorescence, primary screen (AID 1114); conditions: small-molecule microarray, higher = more signal;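 further: probe is biotin-labelled aShh protein from a stem cell growth factor screen; measures binding of labelled protein to compounds printed on the slide; score merges feature fluorescence at 667 nm with signal-to-noise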
# [18] = probe aNog binding to arrayed compounds – biochemical, biotinylated probe, 635/667 nm fluorescence, primary screen (AID 1115); conditions: small-molecule microarray, higher = more signal;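 further: probe is biotinylated aNog protein used at 0.15 µg/mL for 1 h at 4 C; z-score combines 667 nm fluorescence of each spot with its signal to noise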
# [19] = target: Torsin-1A-interacting protein 1 (Homo sapiens) (UniProt Q5JTV8); assay: compound microarray binding of lysate hLAP1 – cell lysate, small-molecule microarray, COS7 lysate, 635/667 nm fluorescence, primary screen (AID 1116); conditions: 635 nm fluorescence, higher = more signal
# [20] = target: Alpha-bungarotoxin (Bungarus multicinctus) (UniProt P60615); assay: compounds binding labelled alpha-BTX control protein – biochemical, small-molecule microarray, Alexa647 label, 635/667 nm fluorescence, artefact control for SMM control protein annotation, profiling panel (AID 1117); conditions: alpha-BTX-A647 binding fluorescence, higher = more signal
# Alpha-bungarotoxin (Bungarus multicinctus), sequence (P60615 whole entry, looked up): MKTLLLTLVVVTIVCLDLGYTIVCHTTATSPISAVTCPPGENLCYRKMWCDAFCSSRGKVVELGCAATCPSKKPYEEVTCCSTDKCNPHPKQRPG
# Fibroblast growth factor 10 (Homo sapiens), sequence (O15520 whole entry, looked up): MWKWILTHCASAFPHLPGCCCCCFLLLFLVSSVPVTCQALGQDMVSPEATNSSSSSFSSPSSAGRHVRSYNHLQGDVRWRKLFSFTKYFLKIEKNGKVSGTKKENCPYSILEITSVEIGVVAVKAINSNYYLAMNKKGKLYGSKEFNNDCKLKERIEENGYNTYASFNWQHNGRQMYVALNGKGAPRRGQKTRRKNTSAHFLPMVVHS
# Follistatin-related protein 3 (Homo sapiens), sequence (O95633 whole entry, looked up): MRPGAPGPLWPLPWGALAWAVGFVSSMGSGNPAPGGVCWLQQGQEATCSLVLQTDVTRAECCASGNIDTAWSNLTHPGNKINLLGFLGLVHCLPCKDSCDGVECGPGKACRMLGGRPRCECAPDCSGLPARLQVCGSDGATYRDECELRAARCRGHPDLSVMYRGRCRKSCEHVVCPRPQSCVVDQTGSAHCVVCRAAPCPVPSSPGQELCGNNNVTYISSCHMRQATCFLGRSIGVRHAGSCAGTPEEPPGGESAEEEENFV
# Left-right determination factor 2 (Homo sapiens), sequence (O00292 whole entry, looked up): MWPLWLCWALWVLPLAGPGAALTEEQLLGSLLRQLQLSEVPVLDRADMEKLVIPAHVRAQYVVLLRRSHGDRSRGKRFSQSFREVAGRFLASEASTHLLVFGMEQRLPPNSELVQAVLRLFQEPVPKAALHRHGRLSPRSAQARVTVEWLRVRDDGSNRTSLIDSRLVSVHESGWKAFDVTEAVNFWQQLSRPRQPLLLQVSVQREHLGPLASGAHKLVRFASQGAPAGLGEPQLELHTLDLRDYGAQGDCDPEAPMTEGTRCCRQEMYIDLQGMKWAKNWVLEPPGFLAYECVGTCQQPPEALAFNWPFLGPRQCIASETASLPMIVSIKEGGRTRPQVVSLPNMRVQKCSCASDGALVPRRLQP
# Dickkopf-related protein 1 (Homo sapiens), sequence (O94907 whole entry, looked up): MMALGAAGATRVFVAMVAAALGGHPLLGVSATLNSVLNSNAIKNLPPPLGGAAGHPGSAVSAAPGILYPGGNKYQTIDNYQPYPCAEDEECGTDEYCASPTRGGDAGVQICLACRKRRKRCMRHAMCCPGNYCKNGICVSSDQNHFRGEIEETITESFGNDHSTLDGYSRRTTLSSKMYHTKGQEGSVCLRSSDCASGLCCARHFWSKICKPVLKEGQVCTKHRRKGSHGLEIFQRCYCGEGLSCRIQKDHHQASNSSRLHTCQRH
# Epidermal growth factor receptor (Homo sapiens), sequence (P00533 whole entry, looked up): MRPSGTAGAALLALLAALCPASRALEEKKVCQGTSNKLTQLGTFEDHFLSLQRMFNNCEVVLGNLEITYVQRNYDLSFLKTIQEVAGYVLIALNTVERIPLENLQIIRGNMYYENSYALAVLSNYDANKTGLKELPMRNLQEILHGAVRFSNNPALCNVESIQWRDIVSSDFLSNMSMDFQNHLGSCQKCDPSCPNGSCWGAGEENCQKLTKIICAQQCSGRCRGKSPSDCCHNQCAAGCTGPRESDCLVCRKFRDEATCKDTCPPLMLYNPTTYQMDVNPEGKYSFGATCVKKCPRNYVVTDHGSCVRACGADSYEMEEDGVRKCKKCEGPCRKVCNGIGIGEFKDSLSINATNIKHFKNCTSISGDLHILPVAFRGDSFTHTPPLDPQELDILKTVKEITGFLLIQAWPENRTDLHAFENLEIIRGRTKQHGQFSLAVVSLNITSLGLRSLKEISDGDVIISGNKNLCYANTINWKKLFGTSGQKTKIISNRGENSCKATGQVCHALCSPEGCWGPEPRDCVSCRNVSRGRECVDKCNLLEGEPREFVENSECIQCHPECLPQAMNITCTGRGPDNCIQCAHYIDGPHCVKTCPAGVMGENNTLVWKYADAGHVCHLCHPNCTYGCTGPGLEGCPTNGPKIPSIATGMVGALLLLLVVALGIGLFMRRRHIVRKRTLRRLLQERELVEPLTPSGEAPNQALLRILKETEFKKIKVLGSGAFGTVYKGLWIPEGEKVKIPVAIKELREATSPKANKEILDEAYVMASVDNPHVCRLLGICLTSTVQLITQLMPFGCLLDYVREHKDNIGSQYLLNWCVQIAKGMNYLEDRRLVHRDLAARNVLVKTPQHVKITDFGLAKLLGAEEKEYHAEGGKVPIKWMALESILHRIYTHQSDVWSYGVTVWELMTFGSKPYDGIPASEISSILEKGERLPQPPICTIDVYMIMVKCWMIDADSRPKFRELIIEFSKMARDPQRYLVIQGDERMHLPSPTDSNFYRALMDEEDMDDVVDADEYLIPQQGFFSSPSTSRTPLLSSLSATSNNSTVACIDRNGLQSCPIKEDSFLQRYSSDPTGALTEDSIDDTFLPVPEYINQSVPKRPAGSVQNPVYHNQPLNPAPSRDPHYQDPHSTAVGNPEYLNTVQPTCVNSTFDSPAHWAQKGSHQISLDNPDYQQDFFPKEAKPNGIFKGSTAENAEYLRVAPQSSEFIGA
# Torsin-1A-interacting protein 1 (Homo sapiens), sequence (Q5JTV8 whole entry, looked up): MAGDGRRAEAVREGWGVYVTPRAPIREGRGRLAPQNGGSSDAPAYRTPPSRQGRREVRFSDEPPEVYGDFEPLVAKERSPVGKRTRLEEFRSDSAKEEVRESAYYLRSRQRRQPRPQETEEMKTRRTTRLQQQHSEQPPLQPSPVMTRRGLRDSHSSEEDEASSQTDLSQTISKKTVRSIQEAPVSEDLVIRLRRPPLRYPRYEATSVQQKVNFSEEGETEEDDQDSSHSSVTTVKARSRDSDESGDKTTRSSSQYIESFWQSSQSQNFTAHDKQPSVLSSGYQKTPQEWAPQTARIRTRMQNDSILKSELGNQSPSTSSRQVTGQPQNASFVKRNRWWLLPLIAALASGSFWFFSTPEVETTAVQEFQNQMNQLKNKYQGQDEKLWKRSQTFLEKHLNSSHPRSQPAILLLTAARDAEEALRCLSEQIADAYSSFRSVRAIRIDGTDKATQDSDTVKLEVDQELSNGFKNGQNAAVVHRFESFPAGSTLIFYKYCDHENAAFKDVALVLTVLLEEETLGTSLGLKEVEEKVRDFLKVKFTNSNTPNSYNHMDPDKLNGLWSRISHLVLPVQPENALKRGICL
Structure (SMILES),composite z-score [1],composite z-score [2],composite z-score [3],z-score [4],composite z-score [5],composite z-score [6],composite z-score [7],composite z-score [8],composite z-score [9],composite z-score [10],composite z-score [11],z-score [12],composite z-score [13],composite z-score [14],composite z-score [15],composite z-score [16],composite z-score [17],composite z-score [18],composite z-score [19],composite z-score [20]
C=C(COC)/C(=C/C[C@@H](OC(C)=O)c1ccc(OCCO)cc1)c1cnc2ccccc2c1,1.14,-0.151,0.352,-0.949 (inactive),1.57,0.369,0.824,1.49,1.25,1.7,0.487,-1.19,0.989,0.263,-0.731,-0.0761,0.0557,-0.1,0.174,1.63
COc1ccc([Si](C)(C)[C@@H]2[C@@H](CC(=O)N3CCC[C@H]3CO)O[C@]3(C(=O)N(c4ccccc4)c4ccccc43)[C@H]2C)cc1,0.977,0.0231,-0.169,-2.29 (inactive),0.613,1.23,0.501,1.4,0.85,0.748,1.36,-0.417,0.751,0.528,-0.143,-0.124,0.0328,-0.0047,0.691,1.09
CC(C)(C)OC(=O)CC[C@]1(C(=O)N2CCOCC2)N=C(c2ccc(OCCCO)cc2)O[C@H]1c1ccccc1N=[N+]=[N-],1.5,0.653,0.854,-0.921 (inactive),1.18,1.2,-0.0405,0.0265,0.283,0.936,1.05,2.2,0.119,0.981,0.0644,-0.0125,0.308,1.37,2.43,1.23
[N-]=[N+]=Nc1ccccc1[C@@H]1OC(c2ccc(OCCCO)cc2)=N[C@]1(Cc1ccccc1)C(=O)N1CCOCC1,0.839,1.05,1.11,-1.15 (inactive),1.39,1.28,0.308,1.16,0.284,0.904,1.44,-1.41,0.425,1.65,0.959,0.72,0.315,0.314,1.21,1.3
C=CCNC(=O)[C@@H]1[C@H]2C(=O)O[C@H](c3ccccc3)[C@H](c3ccccc3)N2[C@H](c2ccc(OCCO)cc2)[C@@]12C(=O)Nc1ccc(C#CCC(C(=O)OC)C(=O)OC)cc12,1.7,0.264,0.171,-0.646 (inactive),1.23,1.27,-0.122,0.753,0.335,0.614,0.637,-2.18,0.608,0.263,-0.224,0.105,0.147,0.914,1.19,1.8

# From PubChem BioAssay
